Measured values: PubChem BioAssay
The source made the active and inactive calls.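 Rule for the calls: active = visually confirmed hit in the image check and inhibition above 20%; inconclusive = visually confirmed hit but inhibition not above 20%; inactive = no visual hit in the image check.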

Assay: endothelial E-selectin expression blockers – imaging, HUVEC, immunofluorescence, MLSMR starter and 10KST1 sets, primary screen (AID 487);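 for inhibition: signal is fraction of cell area covered by stained E-selectin grains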;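 for nuclei count: 100% = median nuclei count of all wells on the same plate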
Conditions: HUVEC TNFalpha-induced E-selectin immunofluorescence imaging, at 2 µM; inhibition: stronger effect = higher value; nuclei count: measured here: cell number, toxicity

Question: For `O=C(COc1ccc(-c2nnc(N3CCCCC3)c3ccccc23)cc1)N1CCCCC1`, which inhibition is on record?
Answer: -58.5% (inactive)

Question: What about the nuclei count of the same molecule?
Answer: 89.7%

Question: For `CC(C(=O)N(C)C)N(C#N)c1nc(N(C)C)nc(N(C)C)n1` (centres undefined), which nuclei count is on record?
Answer: 80.9%

Question: What about the inhibition of the same molecule?
Answer: 7.8% (inactive)

Question: Which inhibition does the source give for `CC(C(=O)NC(=O)NCc1ccccc1)N1C(=O)c2ccccc2C1=O` (centres undefined) here?
Answer: -28.7% (inactive)

Question: What about the nuclei count of the same molecule?
Answer: 94.9%

Question: What does the source list for `CCN(CC)CCN1C(=O)c2ccccc2NC1c1cc(OC)c(OC)c(OC)c1` (centres undefined)?
Answer: nuclei count: 132%; inhibition: 57.5% (inactive)

Question: Which results are given for `O=C(NCc1ccccc1)/C(=N\O)c1ccccc1`?
Answer: inhibition: 3.5% (inactive); nuclei count: 157%

Question: Which nuclei count does the source give for `Cn1ncc2nc[nH]c(=O)c21` here?
Answer: 110%

Question: What about the inhibition of the same molecule?
Answer: -49.9% (inactive)

Question: Which inhibition does the source give for `Clc1ccc(-n2ncc3c(NCc4ccco4)ncnc32)cc1` here?
Answer: 19.7% (inactive)

Question: And the nuclei count?
Answer: 154%

Question: With `COC(=O)c1ccc(Cn2c(O)c(N=O)c3ccccc32)o1` as the molecule, how does the inhibition read?
Answer: -36.4% (inactive)

Question: And the nuclei count?
Answer: 122%

Assay: Primary imaging screen for DUSP6 inhibitors that restore phospho-Erk in transfected HeLa cells, chemical complementation (AID 609)
Conditions: HeLa MKP-3 transfected, phospho-Erk imaging KS statistic; measured here: cell density z-score; at 10 µM; cells stimulated with TPA for 15 min

Question: For `CCCCCOc1ccccc1C(=O)NCCCC(=O)O`, which z-score is on record?
Answer: 0.366

Question: With `Cc1cc(=O)oc(C)c1C(=O)Nc1ccc2nsnc2c1` as the molecule, how does the z-score read?
Answer: 0.355

Question: For `CCOC(=O)NC1(C(F)(F)F)C(=O)NC(C)=C1C#N` (centres undefined), which z-score is on record?
Answer: -0.0977

Question: Which z-score does the source give for `CCc1cc(=O)oc2cc(C)c(CN3CCCC3)c(O)c12` here?
Answer: -0.426

Question: For `Cc1cc(Nc2ccc3ccccc3c2)n2ncnc2n1`, which z-score is on record?
Answer: -0.633

Question: With `O=c1c2c3c(sc2n2cnnc2n1C1CCCCC1)CCC3` as the molecule, how does the z-score read?
Answer: -0.995

Question: Which z-score does the source give for `Cc1cccc(-n2ncc3c(NCCN4CCOCC4)ncnc32)c1` here?
Answer: -0.984

Question: Which z-score does the source give for `CCCCOC(=O)CSC1=C(C#N)C(c2ccc3c(c2)OCO3)CC(=O)N1` (centres undefined) here?
Answer: 1.99

Question: Which z-score does the source give for `COC(=O)CSCC(=O)Nc1cc2c(cc1C(C)=O)OCO2` here?
Answer: 0.0556

Question: With `Cc1c(C)[n+](=O)c2c(n1[O-])CCC2` as the molecule, how does the z-score read?
Answer: -0.661

Question: For `CC1CCN(c2ncnc3c2cnn3Cc2ccc(Cl)cc2)CC1`, which z-score is on record?
Answer: -0.011

Question: Which z-score does the source give for `Cc1cc(=O)oc(C)c1C(=O)n1nc(C)c2c1C[C@@H]1[C@H]2C1(C)C` here?
Answer: 0.489

Question: With `Cc1cc(=O)oc(C)c1C(=O)NC1CC(C)(C)NC(C)(C)C1` as the molecule, how does the z-score read?
Answer: -0.541

Question: For `O=C(Oc1oc(-c2ccco2)nc1C=Nc1ccccc1)c1ccco1`, which z-score is on record?
Answer: -2.44

Question: For `Cn1c(=O)c2c(nc(NCCCO)n2Cc2cccc(C(F)(F)F)c2)n(C)c1=O`, which z-score is on record?
Answer: -1.68

Question: Which z-score does the source give for `Cc1ccc(Oc2nc3c(c(=O)n(Cc4ccccc4F)c(=O)n3C)n2C)cc1` here?
Answer: 0.256

Question: For `N#Cc1c(N)n(CCOC(=O)c2ccc(Cl)cc2)c2nc3ccccc3nc12`, which z-score is on record?
Answer: -0.315

Question: Which z-score does the source give for `CCCc1nnc(NC(=O)Nc2ccccc2OC)s1` here?
Answer: 1.95

Question: With `O=C(C1=C(O)C(=O)N(CCCN2CCOCC2)C1c1ccccn1)c1cc2ccccc2o1` (centres undefined) as the molecule, how does the z-score read?
Answer: 0.823

Question: Which z-score does the source give for `COc1ccc(CCn2c(=N)c(C(=O)NCc3ccco3)cc3c(=O)n4ccccc4nc32)cc1OC` here?
Answer: 1.26

Question: Which z-score does the source give for `O=C(c1ccccc1)n1c(=S)nc2ccccn21` here?
Answer: 0.295

Question: For `CCc1nc2n[nH]c(N)c2c2c1CCCC2`, which z-score is on record?
Answer: 1.38

Question: For `O=c1c2ccccc2ncn1Cc1ccco1`, which z-score is on record?
Answer: -0.419

Question: Which z-score does the source give for `O=C(O)c1cc2sccc2s1` here?
Answer: 0.481

Question: With `CC(C)c1[nH]c(=O)c(C#N)c2c1CSC(C)(C)C2` as the molecule, how does the z-score read?
Answer: 0.147

Question: With `CC1(C)Cc2c(c(N3CCOCC3)nc3snc(Br)c23)CO1` as the molecule, how does the z-score read?
Answer: -1.77

Question: For `COc1ccc(C2C(C#N)=C(N)Oc3cc(C)n(CCN4CCOCC4)c(=O)c32)cc1OC` (centres undefined), which z-score is on record?
Answer: -1.19

Question: With `Cc1ccc(N2C(=O)CC3(CC4C=CC3C4)C2=O)cc1` (centres undefined) as the molecule, how does the z-score read?
Answer: 1.62

Question: For `CCCc1cc(NCCN2CCOCC2)n2c(nc3ccccc32)c1C#N`, which z-score is on record?
Answer: -1.9

Question: Which z-score does the source give for `CCN(CC)CCCN1C(=O)C(=O)/C(=C(/O)c2ccc(OC)cc2)C1c1ccco1` (centres undefined) here?
Answer: 0.516

Question: Which z-score does the source give for `Cc1ccc(-n2ncc3c(NCCCOC(C)C)ncnc32)c(C)c1` here?
Answer: -1.65

Question: For `O=C(COc1ccc(-c2nnc(N3CCCCC3)c3ccccc23)cc1)N1CCCCC1`, which z-score is on record?
Answer: 0.333

Question: Which z-score does the source give for `CC(C(=O)N(C)C)N(C#N)c1nc(N(C)C)nc(N(C)C)n1` (centres undefined) here?
Answer: -1.86

Question: For `CC(C(=O)NC(=O)NCc1ccccc1)N1C(=O)c2ccccc2C1=O` (centres undefined), which z-score is on record?
Answer: 0.127

Question: With `CCN(CC)CCN1C(=O)c2ccccc2NC1c1cc(OC)c(OC)c(OC)c1` (centres undefined) as the molecule, how does the z-score read?
Answer: 0.00511

Question: For `O=C(NCc1ccccc1)/C(=N\O)c1ccccc1`, which z-score is on record?
Answer: 0.588

Question: With `Cn1ncc2nc[nH]c(=O)c21` as the molecule, how does the z-score read?
Answer: -0.739

Question: For `Clc1ccc(-n2ncc3c(NCc4ccco4)ncnc32)cc1`, which z-score is on record?
Answer: 0.502

Question: For `COC(=O)c1ccc(Cn2c(O)c(N=O)c3ccccc32)o1`, which z-score is on record?
Answer: -2.02

Same assay, conditions: HeLa MKP-3 transfected, phospho-Erk imaging KS statistic; measured here: nuclear c-Myc green intensity z-score; at 10 µM; cells stimulated with TPA for 15 min

Question: Which z-score does the source give for `CCCCCOc1ccccc1C(=O)NCCCC(=O)O` here?
Answer: -0.837

Question: Which z-score does the source give for `Cc1cc(=O)oc(C)c1C(=O)Nc1ccc2nsnc2c1` here?
Answer: 0.546

Question: For `CCOC(=O)NC1(C(F)(F)F)C(=O)NC(C)=C1C#N` (centres undefined), which z-score is on record?
Answer: -0.0162

Question: Which z-score does the source give for `CCc1cc(=O)oc2cc(C)c(CN3CCCC3)c(O)c12` here?
Answer: -0.164

Question: For `Cc1cc(Nc2ccc3ccccc3c2)n2ncnc2n1`, which z-score is on record?
Answer: 0.516

Question: Which z-score does the source give for `O=c1c2c3c(sc2n2cnnc2n1C1CCCCC1)CCC3` here?
Answer: -0.714

Question: For `Cc1cccc(-n2ncc3c(NCCN4CCOCC4)ncnc32)c1`, which z-score is on record?
Answer: 1.25

Question: For `CCCCOC(=O)CSC1=C(C#N)C(c2ccc3c(c2)OCO3)CC(=O)N1` (centres undefined), which z-score is on record?
Answer: 0.113

Question: With `COC(=O)CSCC(=O)Nc1cc2c(cc1C(C)=O)OCO2` as the molecule, how does the z-score read?
Answer: -1.11

Question: Which z-score does the source give for `Cc1c(C)[n+](=O)c2c(n1[O-])CCC2` here?
Answer: -0.154

Question: Which z-score does the source give for `CC1CCN(c2ncnc3c2cnn3Cc2ccc(Cl)cc2)CC1` here?
Answer: 0.63

Question: For `Cc1cc(=O)oc(C)c1C(=O)n1nc(C)c2c1C[C@@H]1[C@H]2C1(C)C`, which z-score is on record?
Answer: 0.72

Question: Which z-score does the source give for `Cc1cc(=O)oc(C)c1C(=O)NC1CC(C)(C)NC(C)(C)C1` here?
Answer: 0.659

Question: With `O=C(Oc1oc(-c2ccco2)nc1C=Nc1ccccc1)c1ccco1` as the molecule, how does the z-score read?
Answer: 1.67

Question: With `Cn1c(=O)c2c(nc(NCCCO)n2Cc2cccc(C(F)(F)F)c2)n(C)c1=O` as the molecule, how does the z-score read?
Answer: -0.0388

Question: For `Cc1ccc(Oc2nc3c(c(=O)n(Cc4ccccc4F)c(=O)n3C)n2C)cc1`, which z-score is on record?
Answer: -1.95

Question: Which z-score does the source give for `N#Cc1c(N)n(CCOC(=O)c2ccc(Cl)cc2)c2nc3ccccc3nc12` here?
Answer: -0.666

Question: With `CCCc1nnc(NC(=O)Nc2ccccc2OC)s1` as the molecule, how does the z-score read?
Answer: 0.159

Question: With `O=C(C1=C(O)C(=O)N(CCCN2CCOCC2)C1c1ccccn1)c1cc2ccccc2o1` (centres undefined) as the molecule, how does the z-score read?
Answer: 0.459

Question: For `COc1ccc(CCn2c(=N)c(C(=O)NCc3ccco3)cc3c(=O)n4ccccc4nc32)cc1OC`, which z-score is on record?
Answer: -0.19

Question: Which z-score does the source give for `O=C(c1ccccc1)n1c(=S)nc2ccccn21` here?
Answer: -2.19

Question: For `CCc1nc2n[nH]c(N)c2c2c1CCCC2`, which z-score is on record?
Answer: -1.2

Question: For `O=c1c2ccccc2ncn1Cc1ccco1`, which z-score is on record?
Answer: -1.56

Question: Which z-score does the source give for `O=C(O)c1cc2sccc2s1` here?
Answer: -0.0742

Question: With `CC(C)c1[nH]c(=O)c(C#N)c2c1CSC(C)(C)C2` as the molecule, how does the z-score read?
Answer: 0.162

Question: Which z-score does the source give for `CC1(C)Cc2c(c(N3CCOCC3)nc3snc(Br)c23)CO1` here?
Answer: 2.53

Question: For `COc1ccc(C2C(C#N)=C(N)Oc3cc(C)n(CCN4CCOCC4)c(=O)c32)cc1OC` (centres undefined), which z-score is on record?
Answer: 0.613

Question: For `Cc1ccc(N2C(=O)CC3(CC4C=CC3C4)C2=O)cc1` (centres undefined), which z-score is on record?
Answer: -0.359

Question: With `CCCc1cc(NCCN2CCOCC2)n2c(nc3ccccc32)c1C#N` as the molecule, how does the z-score read?
Answer: 2.65

Question: With `CCN(CC)CCCN1C(=O)C(=O)/C(=C(/O)c2ccc(OC)cc2)C1c1ccco1` (centres undefined) as the molecule, how does the z-score read?
Answer: 0.587

Question: With `Cc1ccc(-n2ncc3c(NCCCOC(C)C)ncnc32)c(C)c1` as the molecule, how does the z-score read?
Answer: 1.1

Question: With `O=C(COc1ccc(-c2nnc(N3CCCCC3)c3ccccc23)cc1)N1CCCCC1` as the molecule, how does the z-score read?
Answer: -0.404

Question: For `CC(C(=O)N(C)C)N(C#N)c1nc(N(C)C)nc(N(C)C)n1` (centres undefined), which z-score is on record?
Answer: 1.62

Question: With `CC(C(=O)NC(=O)NCc1ccccc1)N1C(=O)c2ccccc2C1=O` (centres undefined) as the molecule, how does the z-score read?
Answer: 0.0595

Question: For `CCN(CC)CCN1C(=O)c2ccccc2NC1c1cc(OC)c(OC)c(OC)c1` (centres undefined), which z-score is on record?
Answer: -1.27

Question: With `O=C(NCc1ccccc1)/C(=N\O)c1ccccc1` as the molecule, how does the z-score read?
Answer: 0.215

Question: For `Cn1ncc2nc[nH]c(=O)c21`, which z-score is on record?
Answer: -0.543

Question: With `Clc1ccc(-n2ncc3c(NCc4ccco4)ncnc32)cc1` as the molecule, how does the z-score read?
Answer: -0.386

Question: For `COC(=O)c1ccc(Cn2c(O)c(N=O)c3ccccc32)o1`, which z-score is on record?
Answer: 0.422
